Reference: PubChem BioAssay (NCI)
The panel holds about 83,000 compounds, 20% with a hit somewhere; the sample as a whole holds those more often.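 Negative percent growth values reflect cell death: -40 means 40% of the cells present at the start died, and -100 means all died.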 Active and inactive are the calls of the source. Rule for the calls: active = growth percent below 10; inactive = the rest.

Assays:
Assay in all cases: NCI-60 one-dose screen, 48 h (100 = growth as untreated, 0 = no growth, -100 = all killed)
Conditions in all cases: 10 µM unless noted
HCT-15 colon = tested on: HCT-15 colon
HT29 colon = tested on: HT29 colon
SNB-75 CNS = tested on: SNB-75 CNS
SNB-19 CNS = tested on: SNB-19 CNS
U251 CNS = tested on: U251 CNS
PC-3 prostate = tested on: PC-3 prostate
SK-MEL-5 melanoma = tested on: SK-MEL-5 melanoma
UACC-62 melanoma = tested on: UACC-62 melanoma
LOX IMVI melanoma = tested on: LOX IMVI melanoma
SK-MEL-28 melanoma = tested on: SK-MEL-28 melanoma

Measured: growth

CCCN(CCC)CC(O)COc1ccccc1C(=O)Nc1ccccc1 (stereo not given)
inactive: HCT-15 colon 72.8% | HT29 colon 71.3% | SNB-75 CNS 56.2% | SNB-19 CNS 94.6% | U251 CNS 60.4% | PC-3 prostate 70.2% | SK-MEL-5 melanoma 53.3% | UACC-62 melanoma 48.1% | LOX IMVI melanoma 56.8% | SK-MEL-28 melanoma 65.2%

C=CCn1c(C)nc2cc(Nc3nc(N4CCOCC4)nc4nc[nH]c34)ccc21
inactive: HCT-15 colon 90.9% | HT29 colon 99.7% | SNB-75 CNS 80.4% | SNB-19 CNS 95.4% | U251 CNS 91.3% | PC-3 prostate 79.9% | SK-MEL-5 melanoma 96.2% | UACC-62 melanoma 88.9% | LOX IMVI melanoma 95.2% | SK-MEL-28 melanoma 102%

COc1ccc(-c2nn(-c3cccc(Cl)c3)cc2/C=C2\C(=N)N(c3ccccc3)N=C2N)cc1
inactive: HCT-15 colon 44.5% | HT29 colon 57.4% | SNB-75 CNS 81.6% | SNB-19 CNS 83.5% | U251 CNS 66.3% | PC-3 prostate 39.6% | SK-MEL-5 melanoma 34.8% | SK-MEL-28 melanoma 32.8%
active: UACC-62 melanoma -3.26% | LOX IMVI melanoma 6.46%

O=C(/C=C/c1cn(-c2ccccc2)nc1-c1cccc(Nc2ccnc3cc(Cl)ccc23)c1)c1ccc2c(c1)OCO2
inactive: HCT-15 colon 91.9% | HT29 colon 114% | SNB-75 CNS 101% | SNB-19 CNS 104% | U251 CNS 89.1% | PC-3 prostate 96.6% | SK-MEL-5 melanoma 85.3% | UACC-62 melanoma 104% | LOX IMVI melanoma 94.1% | SK-MEL-28 melanoma 82.7%

COc1cccc(NC(=O)[C@H](C(C)C)n2c(=O)[nH]c3ccccc3c2=O)c1
inactive: HCT-15 colon 104% | HT29 colon 101% | SNB-75 CNS 102% | SNB-19 CNS 117% | U251 CNS 96.8% | PC-3 prostate 95.1% | SK-MEL-5 melanoma 99.2% | UACC-62 melanoma 107% | LOX IMVI melanoma 99.7% | SK-MEL-28 melanoma 114%

C/C(=N\NC(=S)Nc1ccccc1)c1ccccn1
inactive: HCT-15 colon 28.1% | HT29 colon 34.4% | SNB-75 CNS 79.9% | SNB-19 CNS 43.5% | U251 CNS 32.1% | PC-3 prostate 31.6% | SK-MEL-5 melanoma 16.5% | UACC-62 melanoma 16.4% | LOX IMVI melanoma 37.3% | SK-MEL-28 melanoma 59.8%

O=C(O)c1ccccc1N=Cc1ccccc1
inactive: HCT-15 colon 111% | HT29 colon 108% | SNB-75 CNS 119% | SNB-19 CNS 112% | U251 CNS 106% | PC-3 prostate 87.6% | SK-MEL-5 melanoma 116% | UACC-62 melanoma 119% | LOX IMVI melanoma 92.6% | SK-MEL-28 melanoma 129%

COc1ccc(/C=C2\N=C(c3cccnc3)N(c3ccccc3)NC2=O)cc1
inactive: HCT-15 colon 95.1% | HT29 colon 107% | SNB-75 CNS 80.6% | SNB-19 CNS 96.8% | U251 CNS 106% | PC-3 prostate 74.2% | SK-MEL-5 melanoma 98.7% | UACC-62 melanoma 95.4% | LOX IMVI melanoma 92.7% | SK-MEL-28 melanoma 129%

CC1=NC(c2ccc(Cl)cc2)C2=C(N1)/C(=C/c1ccc(Cl)cc1)CCC2 (stereo not given)
inactive: HCT-15 colon 79.8% | HT29 colon 54.4% | SNB-75 CNS 86.6% | SNB-19 CNS 102% | U251 CNS 66% | PC-3 prostate 89.1% | SK-MEL-5 melanoma 84.9% | UACC-62 melanoma 83.3% | LOX IMVI melanoma 36.8% | SK-MEL-28 melanoma 93.9%

C=CCn1c(SCC(=O)Nc2ccc(C(=O)/C=C/c3ccccc3)cc2)nnc1-c1ccc(OC)c(OC)c1
inactive: HCT-15 colon 64.2% | HT29 colon 80.1% | SNB-75 CNS 79.1% | SNB-19 CNS 76.4% | U251 CNS 72.7% | PC-3 prostate 67.8% | SK-MEL-5 melanoma 61.3% | UACC-62 melanoma 72.1% | LOX IMVI melanoma 84.9% | SK-MEL-28 melanoma 97.6%

CCOC(CN1CCN(CC(C)C(=O)c2ccccc2)CC1)c1ccccc1 (stereo not given)
inactive: HCT-15 colon 100% | HT29 colon 108% | SNB-75 CNS 79% | SNB-19 CNS 97.8% | U251 CNS 90.5% | PC-3 prostate 93.6% | SK-MEL-5 melanoma 90.1% | UACC-62 melanoma 105% | LOX IMVI melanoma 101% | SK-MEL-28 melanoma 98%
